Hits are enriched below; roughly 1.7% of the tested compounds scored in any of these assays.
Cardio protect – protects H9c2 cardiomyocytes from peroxide injury. protection from H2O2 cell death, % at 20 µM. actives 0.63% (n = 360,000). H2O2 injury protection, ATPLite, 2 h;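 active = compounds giving at least 50% protection of heart cells from peroxide-induced death in the single-dose screen, raw or plate-pattern-corrected value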;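 also: 0% = DMSO wells with peroxide and 100% = DMSO wells without peroxide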
aDG glyco up – increases alpha dystroglycan glycosylation; Pro5-aDG cells, alpha-DG glycosylation AlphaScreen (IIH6); 0% Pro5, 100% B10-LARGE cell signal; activation, % at 10 µM; actives 0.22% (n = 360,000);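 active = activation of at least 8% versus controls, or a plate z-score of at least 8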;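 also: Pro5 are CHO cells carrying HIG-tagged alpha-DG that lacks glycosylation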
ARNT-TACC3 inh – ARNT/TACC3 interaction disruption; actives 0.66% (n = 390,000); AlphaScreen His-ARNT PAS-B/GST-TACC3 binding, luminescence; TACC3 fragment carries E629A point mutation; AID 623870; inhibition, % at 9.99 µM; Q9Y6A5;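 active = mean inhibition of replicates at least 50% and at least half of replicates each reaching 50%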;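 also: 0% = complete ARNT plus TACC3 wells and 100% = ARNT alone without TACC3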
Vif imaging – blocks HIV Vif function; HEK293T cells, Vif self-association by quenched fluorescence, imaging, 24 h; inhibition, % at 7.49 µM; actives 0.35% (n = 340,000); in the data active = inhibition above about 50%, passing the limit was not always enough
N-glyco inh – blocks N-linked glycosylation in D54 reporter cells; reporter increase, % at 12.5 µM; D54 ERlucT glycosylation luciferase reporter, 24 h; percent of 100 nM tunicamycin response; actives 0.23% (n = 360,000);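 active = mean luciferase reporter signal, scaled so untreated is 0 and the glycosylation-blocking control 100, at or above a set limit in every replicate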;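 also: luciferase carries N-glycosylation sites so blocking glycosylation raises the light; 0% = median of neutral control wells and 100% = median of 100 nM tunicamycin wells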
aDG conf – confirmation of alpha dystroglycan glycosylation activators | Pro5-aDG cells, alpha-DG glycosylation, IIH6 AlphaLISA; scaled to LARGE-overexpressing B10 cells as 100% | shares compounds with aDG glyco up | actives 17% (n = 600) | activation, % at 10 µM (by protocol);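 active = activation of at least 7% in one or more replicates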;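 also: cells exposed to compound for two days before detection; 0% = DMSO-treated Pro5 cells and 100% = DMSO-treated B10-LARGE cells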
An asterisk follows results filed as active; . = no result shown.

SMILES	Cardio protect	aDG glyco up	ARNT-TACC3 inh	Vif imaging	N-glyco inh	aDG conf
C[C@H](O)C#Cc1ccc([C@H]2[C@@H](CO)N3CCCCN(C(=O)c4cccc(F)c4)C[C@@H]23)cc1	.	.	-5	.	.	.
C[C@@H]1CN([C@H](C)CO)C(=O)c2cc(NC(=O)C3CCCCC3)ccc2O[C@H]1CN(C)Cc1ccc(Cl)c(Cl)c1	.	.	-2	.	.	.
CCC(=O)Nc1ccc2c(c1)C(=O)N(C)C[C@H](OC)[C@H](C)CN(C(=O)c1ccncc1)[C@@H](C)CO2	.	.	-6	.	.	.
CCOc1cccc(-c2cc(N3CCN(CCO)CC3)n3nccc3n2)c1	0	6.0*	.	3	0	-1
c1ccc(-c2nnc(CN3CCN(C(c4ccccc4)c4ccccc4)CC3)o2)cc1	2	6.8*	26	.	0	0
N=c1c(C(=O)NCc2ccco2)cc2c(=O)n3ccccc3nc2n1CCc1ccccc1	24	2	35	-4	19	.
C[C@H](CO)N1C[C@H](C)[C@@H](CN(C)S(C)(=O)=O)Oc2ccc(NC(=O)Cc3ccccc3)cc2CC1=O	.	.	-5	.	.	.
COc1cc(O)c2c(c1)OC(c1ccc(O)cc1)CC2=O (configuration not stated)	-7	13*	-11	-8	-6	2
CCOc1ccc(S(=O)(=O)N2CCN(c3ccccc3OC)CC2)c2cccnc12	2	6.5*	.	.	0	0
CN(C)C(=O)C[C@H]1CC[C@H]2[C@@H](COc3ccc(NC(=O)C4CCCCC4)cc3C(=O)N2C)O1	.	.	-11	.	.	.
Cc1ccc(NC(=O)c2ccc([N+](=O)[O-])s2)cc1S(=O)(=O)N1CCOCC1	-16	9.0*	-4	-6	-17	6.1*
O=C(NC[C@H]1[C@H](c2ccccc2)[C@@H](CO)N1Cc1ccccn1)C1CCCC1	.	.	18	.	.	.
C[C@@H]1CN([C@@H](C)CO)C(=O)c2cc(NS(=O)(=O)c3cn(C)cn3)ccc2O[C@@H]1CN(C)CC1CC1	.	.	-10	.	.	.
Cc1cc2c(cc1C)C(=O)C(Br)=C(N)C2=O	-14	6.1*	7	-13	7	-1
O=C(NNc1ccnc2cc(Cl)ccc12)C1CCCCC1	-23	10*	-1	2	0	0
C[C@@H]1CN([C@H](C)CO)S(=O)(=O)c2ccc(-c3ccc(F)cc3)cc2O[C@H]1CN(C)C(=O)c1ccccc1F	.	.	6	.	.	.
Nc1nc(-c2c[nH]c3ccccc23)cs1	49*	9.1*	14	.	4	2
CCCNC(=O)N1C[C@H]2[C@@H](c3ccccc31)[C@H](CO)N2CC1CCCCC1	.	.	2	.	.	.
C[C@@H]1CCCCO[C@H](CN(C)S(=O)(=O)c2cccs2)[C@H](C)CN([C@H](C)CO)C(=O)c2cc(NC(=O)C3CCCCC3)ccc2O1	.	.	1	.	.	.
c1csc(Cn2nnnc2CN2CCN(c3nc4ccccc4s3)CC2)c1	-1	6.0*	-5	-12	-1	2.8*
Cc1cc2nc(-c3ccc(SCC(=O)Nc4ccc(S(=O)(=O)NC5CC5)cc4)nc3)[nH]c2cc1C	-27	0	-1	.	-8	.
Nc1c2c(nc3ccccc13)CCCC2	14	0	0	-4	0	.
N#Cc1ccccc1Cn1c(=O)n(-c2ccc(CC(=O)NCc3ccco3)cc2)c(=O)c2sccc21	-2	10*	-3	-9	1	0
COC(=O)[C@]12CCCCC=C1N(Cc1cccc3ccccc13)C(=O)[C@H](CC(=O)NCCC(C)C)C2	.	5.6*	.	.	.	-1
C[C@H](CO)N1C[C@H](C)[C@H](CN(C)C(=O)Nc2ccccc2)Oc2ccc(NS(=O)(=O)c3ccc(F)cc3)cc2C1=O	.	.	15	.	.	.
SMILES	Cardio protect	aDG glyco up	ARNT-TACC3 inh	Vif imaging	N-glyco inh	aDG conf
Nc1nc(-c2cccnc2)nn1S(=O)(=O)c1ccccc1	1	7.2*	14	-2	1	0
CCc1ccc(Nc2cc(=O)n(C3CCCCC3)c(=O)[nH]2)cc1	-26	6.9*	-1	-19	0	-1
N#C[C@H]1[C@H](c2ccccc2)[C@H](CO)N1C(=O)c1cc(Cl)cc(Cl)c1	.	.	-17	.	.	.
CCCOc1ccc(C(=O)N(CC(C)C)c2c(N)n(Cc3ccccc3)c(=O)[nH]c2=O)cc1	6	5.7*	.	-8	1	-1
C[C@H]1CN([C@@H](C)CO)S(=O)(=O)c2ccc(Br)cc2O[C@H]1CN(C)C(=O)CN(C)C	2	10*	11	2	3	2
CCCNC(=O)N1[C@@H](CO)[C@@H]2c3ccccc3N(C)C[C@@H]21	.	.	-3	.	.	.
Cc1ccc(C(=O)Oc2ccccc2N2C(=O)C3CCC(C)CC3C2=O)cc1 (configuration not stated)	-3	0	-3	4	2	.
COC(=O)C[C@H]1CC[C@@H]2[C@H](COc3ccc(NS(=O)(=O)c4ccc(F)cc4)cc3C(=O)N2C)O1	.	.	1	.	.	.
O=C(Nc1ccnn1C1CCN(Cc2cccc(OCCO)c2)CC1)C1CC1	3	6.0*	-1	1	0	-1
NC(=S)N/N=C/c1coc2c(ccc3ccccc32)c1=O	-4	9.0*	2	8	1	0
COc1cc(-c2coc3c(C(=O)NCc4ccc(N(C)C)cc4)cccc23)ccc1O	-13	0	.	-1	2	.
Nc1nc(-c2ccccn2)nc(N)c1Cc1c(F)cccc1Cl	21	8.0*	.	-1	9	0
CC1CCCN(CCCNC(=O)c2nn(C)c3c2CSc2ccccc2-3)C1 (configuration not stated)	3	6.3*	2	0	-4	9.0*
CCC1CCCCN1CCCNC(=O)c1cn(CC)c2ccc(S(=O)(=O)N3CCc4ccccc4C3)cc2c1=O (configuration not stated)	2	9.1*	-3	8	-1	0
C[C@H](CO)N1C[C@H](C)[C@H](CN(C)C(=O)Cc2ccncc2)Oc2ncc(C#C[C@@H](C)O)cc2C1=O	.	.	1	.	.	.
CCCCc1c(C)nn(-c2nnc3c4ccccc4n(C)c3n2)c1C	-17	4.2*	.	.	-4	2
CCN1CCN(C2=C(NS(=O)(=O)c3ccc(NC(C)=O)cc3)C(=O)c3ccccc3C2=O)CC1	-6	6.7*	12	-1	7	0
COc1ccc(C(C)=O)cc1COC(=O)CNC(=O)C1CCCCC1	18	9.1*	-8	-1	4	0
Cn1c(=O)oc2cc(S(=O)(=O)NCCC(=O)NCCc3ccccc3)ccc21	-3	4.3*	-5	-12	-1	1
CCOC(=O)c1ccc(NC(=S)N2CCN(C)CC2)cc1	7	6.9*	1	-5	-2	-1
N#C/C(C(=O)NCCc1ccccc1)=C1/N=C(NC(=O)c2cccs2)c2ccccc21	2	0	0	5	-1	.
